# Experimental data from PubChem BioAssay.
# For part of these data: Results with a measured potency or affinity are listed apart. Activity calls are given as the source filed them.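 Rule for the calls, unless noted: active = primary screen activator hit with a dose response curve and TRPC4 channel activation at any tested dose; inactive = no activation, no dose response, or not a primary hit.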
# Tests used:
# [1] = system: TRPC4 beta (transient receptor potential cation channel C4), mouse; experiment: TRPC4 cation channel opening, retest – cell-based, Fluo4 calcium, HEK293 TRPC4beta/mu-opioid, duplicates, 10 µM, confirmation (AID 2426;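 active = fluorescence ratio normalized to control raised more than 50% in primary screen plus both repeat runs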); settings: Fluo4 calcium fluorescence, at 10 µM; hits give high values
# [2] = system: transient receptor potential cation channel C4 beta (TRPC4), mouse; experiment: TRPC4 cation channel opening, second retest – cell-based, second round, Fluo4, HEK293 TRPC4beta/mu-opioid, 1 µM, confirmation (AID 2461;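 active = primary screen active and over 50% activation in each of two duplicate runs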); settings: Fluo4 calcium fluorescence, at 1 µM; hits give high values
# [3] = system: TRPC4 (transient receptor potential cation channel C4 beta), mouse; experiment: potentiation of DAMGO EC20 TRPC4 response – cell-based, second round, Fluo-4, HEK293 TRPC4beta/mu-opioid, 1 µM, confirmation (AID 2554;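 active = primary screen hit whose fluorescence ratio, in both repeats, exceeds the weak agonist control mean by 3 SD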); settings: DAMGO EC20, Fluo-4 calcium flux, at 1 µM; hits give high values
# [4] = system: TRPC4 beta (transient receptor potential cation channel C4), mouse; experiment: potentiation of DAMGO EC20 TRPC4 response – cell-based, Fluo-4, HEK293 TRPC4beta/mu-opioid, confirmation (AID 2555;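 active = primary screen hit whose calcium fluorescence ratio, in both repeats, exceeds the weak agonist control mean by 3 SD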); settings: DAMGO EC20, Fluo-4 calcium flux, at 10 µM; hits give high values
# [5] = target: Short transient receptor potential channel 4 (Mus musculus) (UniProt Q9QUQ5); experiment: blockers of DAMGO-evoked TRPC4 calcium flux – cell-based, Fluo4, HEK293 TRPC4beta/mu-opioid, confirmation (AID 2636;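 active = calcium signal cut by more than 3 SD below the full-agonist control yet still positive, in both repeats and the earlier primary screen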); settings: at 10 µM; hits give high values
# Short transient receptor potential channel 4 (Mus musculus), sequence (Q9QUQ5 whole entry, looked up): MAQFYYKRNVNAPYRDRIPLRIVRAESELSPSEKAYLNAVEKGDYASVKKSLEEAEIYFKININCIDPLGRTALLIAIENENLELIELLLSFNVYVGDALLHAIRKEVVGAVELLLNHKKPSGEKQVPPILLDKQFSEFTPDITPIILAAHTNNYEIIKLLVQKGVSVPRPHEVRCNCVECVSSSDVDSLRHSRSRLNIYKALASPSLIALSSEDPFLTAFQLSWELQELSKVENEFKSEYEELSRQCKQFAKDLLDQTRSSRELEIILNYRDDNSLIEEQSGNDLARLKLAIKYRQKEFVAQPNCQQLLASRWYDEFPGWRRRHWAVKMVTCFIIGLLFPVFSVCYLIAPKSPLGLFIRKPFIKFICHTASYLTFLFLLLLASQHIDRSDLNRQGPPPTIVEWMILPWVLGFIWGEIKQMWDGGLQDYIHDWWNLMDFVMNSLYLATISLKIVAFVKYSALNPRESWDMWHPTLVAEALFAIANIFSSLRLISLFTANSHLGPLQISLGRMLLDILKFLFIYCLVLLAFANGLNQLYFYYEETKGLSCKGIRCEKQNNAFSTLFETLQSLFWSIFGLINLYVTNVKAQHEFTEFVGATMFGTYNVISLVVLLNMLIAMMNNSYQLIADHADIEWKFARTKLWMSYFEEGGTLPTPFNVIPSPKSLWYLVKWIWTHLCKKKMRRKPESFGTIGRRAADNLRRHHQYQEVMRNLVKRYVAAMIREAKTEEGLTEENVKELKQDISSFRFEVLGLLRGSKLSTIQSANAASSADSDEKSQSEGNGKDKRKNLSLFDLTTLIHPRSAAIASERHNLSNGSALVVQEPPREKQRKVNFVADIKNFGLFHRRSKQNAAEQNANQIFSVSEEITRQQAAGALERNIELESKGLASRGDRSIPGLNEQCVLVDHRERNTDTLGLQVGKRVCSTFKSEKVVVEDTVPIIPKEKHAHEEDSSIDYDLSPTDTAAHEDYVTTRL
# [6] = target: Short transient receptor potential channel 4 (Mus musculus) (UniProt Q9QUQ5); experiment: blockers of DAMGO-evoked TRPC4 calcium flux – cell-based, second round, Fluo4, HEK293 TRPC4beta/mu-opioid, 1 µM, confirmation (AID 2637;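 active = calcium signal ratio cut to more than 3 SD under the fully stimulated control mean yet still positive, in both repeats and the primary screen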;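 for inhibition: percent of integrated ratio relative to wells lacking test compound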); settings: at 1 µM; hits give high values
# [7] = target: Short transient receptor potential channel 4 (Mus musculus) (UniProt Q9QUQ5); experiment: calcium entry via TRPC4 opening agents – cell-based, HEK293 TRPC4/mu-opioid, Fluo-4 calcium, dose response (AID 434937)
# [8] = target: Short transient receptor potential channel 4 (Mus musculus) (UniProt Q9QUQ5); experiment: potentiation of DAMGO-evoked TRPC4 calcium signal – cell-based, HEK293 TRPC4/mu-opioid, Fluo-4 calcium, EC20 DAMGO, dose response (AID 434941;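 active = earlier screen potentiator hit that boosts the TRPC4 ion channel at some dose, with a dose response; inactive = no potentiation, no dose response, or not a prior hit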;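 note: calcium entry triggered by an EC20 dose of DAMGO at the co-expressed mu-opioid receptor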)
# [9] = target: Short transient receptor potential channel 4 (Mus musculus) (UniProt Q9QUQ5); experiment: block of DAMGO-driven TRPC4 calcium entry – cell-based, HEK293 TRPC4/mu-opioid, Fluo-4 calcium, dose response (AID 434942;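 active = primary screen inhibitor hit that blocks the TRPC4 channel at some tested dose, yielding a dose curve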)
# [10] = target: Short transient receptor potential channel 6 (Mus musculus) (UniProt Q61143); experiment: TRPC6 blockade by TRPC4 inhibitor hits – cell-based, HEK293, membrane potential dye, duplicate, selectivity assay for TRPC4 inhibitor project, confirmation (AID 434948;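 active = active in primary screen and both duplicates, each dropping signal beyond three positive-control SD with fluorescence still positive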); settings: HEK293 TRPC6, membrane potential dye fluorescence, at 10 µM, stimulated with maximal-effect acetylcholine; hits give high values
# Short transient receptor potential channel 6 (Mus musculus), sequence (Q61143 whole entry, looked up): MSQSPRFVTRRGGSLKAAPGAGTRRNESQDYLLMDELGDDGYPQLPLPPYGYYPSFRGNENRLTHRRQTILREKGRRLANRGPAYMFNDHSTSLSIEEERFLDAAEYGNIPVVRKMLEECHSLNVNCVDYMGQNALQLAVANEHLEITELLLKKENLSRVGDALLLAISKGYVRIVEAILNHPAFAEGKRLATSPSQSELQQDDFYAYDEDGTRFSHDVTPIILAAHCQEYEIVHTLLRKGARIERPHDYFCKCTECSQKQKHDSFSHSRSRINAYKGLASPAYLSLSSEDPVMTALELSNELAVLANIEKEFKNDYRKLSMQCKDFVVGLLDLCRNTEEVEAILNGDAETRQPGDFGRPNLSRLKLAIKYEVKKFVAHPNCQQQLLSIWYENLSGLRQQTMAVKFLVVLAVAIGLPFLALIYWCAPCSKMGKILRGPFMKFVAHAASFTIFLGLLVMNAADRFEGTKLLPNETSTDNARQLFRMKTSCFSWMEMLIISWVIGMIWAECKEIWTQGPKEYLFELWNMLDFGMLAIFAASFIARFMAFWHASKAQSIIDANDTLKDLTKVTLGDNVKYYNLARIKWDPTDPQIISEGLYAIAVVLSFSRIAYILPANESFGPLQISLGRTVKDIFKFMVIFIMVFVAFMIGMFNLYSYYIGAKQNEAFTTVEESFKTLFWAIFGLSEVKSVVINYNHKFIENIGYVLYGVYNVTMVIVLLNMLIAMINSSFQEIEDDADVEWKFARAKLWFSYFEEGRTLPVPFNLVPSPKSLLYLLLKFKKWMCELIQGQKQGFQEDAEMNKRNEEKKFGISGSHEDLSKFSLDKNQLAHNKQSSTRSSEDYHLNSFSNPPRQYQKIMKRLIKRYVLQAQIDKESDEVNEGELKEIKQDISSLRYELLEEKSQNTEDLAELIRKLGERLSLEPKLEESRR
# [11] = target: Short transient receptor potential channel 6 (Mus musculus) (UniProt Q61143); experiment: TRPC6 opening by TRPC4 activator hits – cell-based, HEK293, membrane potential dye, duplicate, selectivity assay for TRPC4 activator project, confirmation (AID 434950;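 active = membrane potential signal rise above negative control mean plus 3 SD in both duplicates, also active in the earlier TRPC4 screen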); settings: HEK293 TRPC6, membrane potential fluorescence, at 10 µM; activation: hits give high values; outcome: activation
# [12] = target: Short transient receptor potential channel 6 (Mus musculus) (UniProt Q61143); experiment: positive modulators of mouse TRPC6 channel – HEK293 cells, membrane potential dye, duplicate, selectivity assay for TRPC4 potentiator project, confirmation (AID 434952;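 active = compound raising the membrane signal above positive-control mean plus 3 SD in both repeats, and a primary screen hit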); settings: HEK293 TRPC6, membrane potential dye fluorescence, at 10 µM, maximal acetylcholine added after compound; hits give high values
# [13] = target: Short transient receptor potential channel 4 (Mus musculus) (UniProt Q9QUQ5); experiment: calcium flux activators in TRPC4/5HT1a cells, counter-screen for TRPC4 activator project, cell-based, second counter screen, HEK293 TRPC4/5HT1a, Fluo-4 (AID 434977;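 active = calcium signal rise above buffer-control mean plus 5 SD in both duplicates, and also a hit in the primary screen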); settings: Fluo-4 calcium flux, at 10 µM; hits give high values
# [14] = serotonin-gated TRPC4 signal block – cell-based, second counter screen, HEK293 TRPC4/5HT1a, Fluo-4, counter-screen for TRPC4 inhibitor project, confirmation (AID 434978;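 active = primary screen active whose calcium signal fell more than 3 SD beyond the full-serotonin control mean in both duplicate plates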;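 for outcome: serotonin given first at submaximal then at maximal dose after compound preincubation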); settings: Fluo-4 calcium flux, at 10 µM, serotonin added to trigger calcium flux; hits give high values
# [15] = system: TRPC4 (mouse), co-expressed with 5HT1a in HEK293; experiment: enhancement of serotonin-evoked TRPC4 response – cell-based, second counter screen, HEK293 TRPC4/5HT1a, Fluo-4, counter-screen for TRPC4 potentiator project, confirmation (AID 434979;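 active = signal rise over 3 SD above mean of control wells given weak agonist, in both repeats and first screen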); settings: Fluo-4 calcium flux, at 10 µM, serotonin added at its EC20 dose; hits give high values
# [16] = nonspecific calcium rise without TRPC4 – cell-based, HEK293 mu-opioid receptor line, counter-screen for TRPC4 activator project, confirmation (AID 449723;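 active = hit in primary screen, with calcium signal over 5 SD above buffer well mean in both duplicates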;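 note: counter screen cells carry the mu-opioid receptor alone and lack TRPC4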); settings: HEK293 mu-opioid cells, Fluo-4 calcium fluorescence, at 10 µM; hits give high values
# [17] = nonspecific potentiation of DAMGO calcium response – cell-based, HEK293 mu-opioid receptor line, counter-screen for TRPC4 allosteric potentiator project, confirmation (AID 449724;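 active = calcium signal rise more than 3 SD above the low-dose agonist control mean, in both duplicate plates and the primary screen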); settings: HEK293 mu-opioid receptor cells, Fluo-4 calcium flux, at 10 µM, compound added before EC20 DAMGO stimulus; hits give high values
compound,measurement,setting,value
Cc1ccc(/C=N/NC(=S)NC2CCCCC2)o1,outcome,[1],inactive
same,outcome,[2],inactive
same,outcome,[3],inactive
same,potentiation,[4],66% (active)
same,outcome,[5],inactive
same,outcome,[6],inactive
same,outcome,[7],inactive
same,outcome,[8],inactive
same,outcome,[9],inactive
same,outcome,[10],inactive
same,outcome,[11],inactive
same,outcome,[12],inactive
same,outcome,[13],inactive
same,outcome,[14],inactive
same,potentiation,[15],85.1% (active)
same,outcome,[16],inactive
same,outcome,[17],inactive
CCc1cc2c3c(c(=O)oc2cc1OCC(=O)OC)CCCC3,outcome,[1],inactive
same,outcome,[2],inactive
same,outcome,[3],inactive
same,outcome,[4],inactive
same,outcome,[5],inactive
same,outcome,[6],inactive
same,outcome,[7],inactive
same,outcome,[8],inactive
same,outcome,[9],inactive
same,outcome,[10],inactive
same,outcome,[11],inactive
same,outcome,[12],inactive
same,outcome,[13],inactive
same,outcome,[14],inactive
same,outcome,[15],inactive
same,outcome,[16],inactive
same,outcome,[17],inactive
Cc1ccc(Cl)c(OCCN2CCCC(C)C2)c1 (stereo not drawn),outcome,[1],inactive
same,outcome,[2],inactive
same,potentiation,[3],25% (active)
same,outcome,[4],inactive
same,outcome,[5],inactive
same,outcome,[6],inactive
same,outcome,[7],inactive
same,outcome,[8],inactive
same,outcome,[9],inactive
same,outcome,[10],inactive
same,outcome,[11],inactive
same,outcome,[12],inactive
same,outcome,[13],inactive
same,outcome,[14],inactive
same,potentiation,[15],7.06% (active)
same,outcome,[16],inactive
same,outcome,[17],inactive
Cc1ccc(C)c2[nH]c(=O)c(CN(Cc3nnnn3C3CCCCC3)CC3CCCO3)cc12 (stereo not drawn),outcome,[1],inactive
same,outcome,[2],inactive
same,outcome,[3],inactive
same,outcome,[4],inactive
same,inhibition,[5],78% (active)
same,outcome,[6],inactive
same,outcome,[7],inactive
same,outcome,[8],inactive
same,outcome,[10],inactive
same,outcome,[11],inactive
same,outcome,[12],inactive
same,outcome,[13],inactive
same,inhibition,[14],33% (active)
same,outcome,[15],inactive
same,outcome,[16],inactive
same,outcome,[17],inactive
Clc1cccc(COn2c(-c3ccc(Cl)cc3Cl)nc3ncccc32)c1,outcome,[1],inactive
same,outcome,[2],inactive
same,outcome,[3],inactive
same,outcome,[4],inactive
same,inhibition,[5],83% (active)
same,inhibition,[6],45% (active)
same,outcome,[7],inactive
same,outcome,[8],inactive
same,outcome,[10],inactive
same,outcome,[11],inactive
same,outcome,[12],inactive
same,outcome,[13],inactive
same,inhibition,[14],41.3% (active)
same,outcome,[15],inactive
same,outcome,[16],inactive
same,outcome,[17],inactive
CC1(C)CC2CC(C)(CN2C(=O)c2cc(-c3ccc(O)cc3)on2)C1 (stereo not drawn),outcome,[1],inactive
same,outcome,[2],inactive
same,outcome,[3],inactive
same,outcome,[4],inactive
same,inhibition,[5],81% (active)
same,outcome,[6],inactive
same,outcome,[7],inactive
same,outcome,[8],inactive
same,outcome,[10],inactive
same,outcome,[11],inactive
same,outcome,[12],inactive
same,outcome,[13],inactive
same,inhibition,[14],31.1% (active)
same,outcome,[15],inactive
same,outcome,[16],inactive
same,outcome,[17],inactive
CNCc1c(OCc2ccccc2)ccc2ccccc12,outcome,[1],inactive
same,outcome,[2],inactive
same,outcome,[3],inactive
same,outcome,[4],inactive
same,inhibition,[5],92% (active)
same,outcome,[6],inactive
same,outcome,[7],inactive
same,outcome,[8],inactive
same,inhibition,[10],46% (active)
same,outcome,[11],inactive
same,outcome,[12],inactive
same,outcome,[13],inactive
same,inhibition,[14],34.9% (active)
same,outcome,[15],inactive
same,outcome,[16],inactive
same,outcome,[17],inactive
O=C(Nc1ccccc1Oc1cccnc1)C1CCCN(Cc2ccc(F)cc2)C1 (stereo not drawn),outcome,[1],inactive
same,outcome,[2],inactive
same,outcome,[3],inactive
same,outcome,[4],inactive
same,inhibition,[5],87% (active)
same,inhibition,[6],43% (active)
same,outcome,[7],inactive
same,outcome,[8],inactive
same,outcome,[10],inactive
same,outcome,[11],inactive
same,outcome,[12],inactive
same,outcome,[13],inactive
same,inhibition,[14],30.2% (active)
same,outcome,[15],inactive
same,outcome,[16],inactive
same,outcome,[17],inactive
Cc1cc(/C=C2/C(=N)N3C(=NC2=O)SN=C3S(C)(=O)=O)c(C)n1-c1ccccc1F,outcome,[1],inactive
same,outcome,[2],inactive
same,outcome,[3],inactive
same,outcome,[4],inactive
same,outcome,[5],inactive
same,outcome,[6],inactive
same,outcome,[7],inactive
same,outcome,[8],inactive
same,outcome,[10],inactive
same,outcome,[11],inactive
same,outcome,[12],inactive
same,outcome,[13],inactive
same,outcome,[14],inactive
same,outcome,[15],inactive
same,outcome,[16],inactive
same,outcome,[17],inactive
O=C(c1cccc(C(=O)N2CCN(c3ccccc3)CC2)c1)N1CCN(c2ccccc2)CC1,outcome,[1],inactive
same,outcome,[2],inactive
same,outcome,[3],inactive
same,outcome,[4],inactive
same,inhibition,[5],92% (active)
same,inhibition,[6],46% (active)
same,outcome,[7],inactive
same,outcome,[8],inactive
same,outcome,[10],inactive
same,outcome,[11],inactive
same,outcome,[12],inactive
same,outcome,[13],inactive
same,inhibition,[14],26.9% (active)
same,outcome,[15],inactive
same,outcome,[16],inactive
same,outcome,[17],inactive
CC1CCCN(c2c3c(nc4ccccc24)CCCC3)C1 (stereo not drawn),outcome,[1],inactive
same,outcome,[2],inactive
same,outcome,[3],inactive
same,outcome,[4],inactive
same,outcome,[5],inactive
same,outcome,[6],inactive
same,outcome,[7],inactive
same,outcome,[8],inactive
same,outcome,[10],inactive
same,outcome,[11],inactive
same,outcome,[12],inactive
same,outcome,[13],inactive
same,inhibition,[14],27.9% (active)
same,outcome,[15],inactive
same,outcome,[16],inactive
same,outcome,[17],inactive
O=C(Cc1ccccc1[N+](=O)[O-])OCc1cccc([N+](=O)[O-])c1,outcome,[1],inactive
same,outcome,[2],inactive
same,outcome,[3],inactive
same,outcome,[4],inactive
same,inhibition,[5],92% (active)
same,inhibition,[6],62% (active)
same,outcome,[7],inactive
same,outcome,[8],inactive
same,outcome,[10],inactive
same,outcome,[11],inactive
same,outcome,[12],inactive
same,outcome,[13],inactive
same,inhibition,[14],35% (active)
same,outcome,[15],inactive
same,outcome,[16],inactive
same,outcome,[17],inactive
COCCn1c(SCc2cccc([N+](=O)[O-])c2)nc2ccccc2c1=O,outcome,[1],inactive
same,outcome,[2],inactive
same,outcome,[3],inactive
same,outcome,[4],inactive
same,inhibition,[5],94% (active)
same,inhibition,[6],45% (active)
same,outcome,[7],inactive
same,outcome,[8],inactive
same,outcome,[10],inactive
same,outcome,[11],inactive
same,outcome,[12],inactive
same,outcome,[13],inactive
same,inhibition,[14],20.4% (active)
same,outcome,[15],inactive
same,outcome,[16],inactive
same,outcome,[17],inactive
CCC(O)C1CCN(Cc2cn(-c3ccc(OC)cc3)nc2-c2cccc(F)c2)CC1 (stereo not drawn),outcome,[1],inactive
same,outcome,[2],inactive
same,outcome,[3],inactive
same,outcome,[4],inactive
same,inhibition,[5],98% (active)
same,outcome,[6],inactive
same,outcome,[7],inactive
same,outcome,[8],inactive
same,outcome,[10],inactive
same,outcome,[11],inactive
same,outcome,[12],inactive
same,outcome,[13],inactive
same,outcome,[14],inactive
same,outcome,[15],inactive
same,outcome,[16],inactive
same,outcome,[17],inactive
COc1ccc(CN(C)C(=O)c2ccc(NC(=O)CC3SC(N4CCCC4)=NC3=O)cc2)c(OC)c1 (stereo not drawn),outcome,[1],inactive
same,outcome,[2],inactive
same,outcome,[3],inactive
same,outcome,[4],inactive
same,inhibition,[5],56% (active)
same,outcome,[6],inactive
same,outcome,[7],inactive
same,outcome,[8],inactive
same,outcome,[10],inactive
same,outcome,[11],inactive
same,outcome,[12],inactive
same,outcome,[13],inactive
same,outcome,[14],inactive
same,outcome,[15],inactive
same,outcome,[16],inactive
same,outcome,[17],inactive
